This passage reports Inhibition results from ChEMBL document CHEMBL4513146, “CO-ADD screening of Karazin Kharkiv National University (Ukraine) compounds”.

Results with a measured potency or affinity are listed apart.

The test system of this experiment is Staphylococcus aureus. As to conditions: Concentration 32 ug.mL-1;; ASSAY_TEST Inhibition of Bacterial Growth; detection method Absorption (OD600); MEDIA CAMHB; plate type 384well; NBS; CORNING #3640; time 18 hr.
As for `Cc1ccc(CN(c2ccc3c(c2)OCO3)S(=O)(=O)c2ccc3nnc(C)n3c2)cc1`, the Inhibition was -0.98%.

As to `COc1cccc(-n2ccn3c(SCC(=O)N4CCN(c5ccc(F)cc5)CC4)nnc3c2=O)c1`, the Inhibition is recorded as 6.4%.

Take `CCC(C)NC(=O)CSc1nnc2c(=O)n(Cc3ccc(F)cc3)ccn12` (stereo unspecified): the Inhibition amounted to 1.4%.

For the compound `CCc1ccccc1Sc1nccn2c(=O)n(CC(=O)NCc3cccs3)nc12`, the Inhibition came to 6.5%.

Consider `Cc1ccccc1NC(=O)Cn1nc2c3cc(-c4ccc(Cl)cc4)nn3ccn2c1=O`, for which the Inhibition is 14.21%.

Regarding `COc1ccccc1N1CCN(C(=O)Cn2nc3ccc(-c4ccc(Cl)cc4)nn3c2=O)CC1`, the Inhibition was determined as 8.63%.

Regarding `COc1cccc(CSc2nnc3c(=O)n(-c4ccc(Br)cc4)ccn23)c1`, the Inhibition is on record as 20.73%.

Turning to `CCCCOc1ccc(-c2cc3c4nnc(SCC(=O)Nc5ccccc5F)n4ccn3n2)cc1`, the Inhibition is given as -0.1%.

Consider `CC(C)c1ccc(NC(=O)Cn2nc3c(N4CCCCC4)nccn3c2=O)cc1`, for which the Inhibition is reported as -8.03%.

With `COc1ccccc1-n1ccn2c(SCC(=O)Nc3ccc4c(c3)OCCO4)nnc2c1=O`, the Inhibition is given as 18.21%.

Take `COC(=O)c1ccc(CN(c2cccc(F)c2)S(=O)(=O)c2ccc3nncn3c2)o1`: the Inhibition worked out at 9.42%.

Take `CCc1ccc(N(Cc2ccccc2)S(=O)(=O)c2cccn3c(CC)nnc23)cc1`: the Inhibition is 13.69%.

As for `Cc1ccc(NC(=O)Cn2nc3c(Oc4ccccc4)nccn3c2=O)c(Cl)c1`, the Inhibition is 0.38%.

For `COC(=O)c1cccc(NC(=O)Cn2nc3c(Oc4ccccc4)nccn3c2=O)c1`, the Inhibition came to 3.03%.

Turning to `CCOc1ccc(NC(=O)Cn2nc3c(Sc4cccc(F)c4)nccn3c2=O)cc1`, the Inhibition stood at 1.32%.

As for `CC(C)c1nnc2c(=O)n(CC(=O)Nc3cccc(F)c3)c3ccccc3n12`, the Inhibition is on record as 22.23%.

Turning to `COc1ccc(NC(=O)Cn2nc3c(Sc4ccccc4)nccn3c2=O)cc1`, the Inhibition is 7.67%.

With `COc1ccc(-c2cc3c4nn(CC(=O)Nc5ccc(OC)c(Cl)c5)c(=O)n4ccn3n2)cc1`, the Inhibition was -2.49%.

Regarding `O=c1c2nnc(SCc3ccc(Cl)cc3)n2ccn1-c1ccc(F)cc1`, the Inhibition is 4.01%.

On to `Cc1nnc2c(S(=O)(=O)N(Cc3ccc(F)cc3)c3ccc(Cl)cc3)cccn12`, for which the Inhibition stood at 5.21%.

With `CSc1ccc(CNC(=O)Cn2nc3c(N4CCN(c5ccccc5)CC4)nccn3c2=O)cc1`, the Inhibition is reported as 15.59%.

Regarding `COc1cc(Cl)c(C)cc1NC(=O)Cn1nc2ccc(SC(C)(C)C)nn2c1=O`, the Inhibition worked out at 0.92%.

For `Cc1ccc(CNC(=O)Cn2nc3c(SC4CCCCC4)nccn3c2=O)cc1`, the Inhibition amounted to 7.11%.

On to `CCCCOc1ccc(-c2cc3c4nnc(SCC(=O)Nc5cc(C)ccc5C)n4ccn3n2)cc1`, for which the Inhibition was -14.19%.

As for `Cc1ccc(Sc2nccn3c(=O)n(CC(=O)Nc4cccc(Cl)c4)nc23)c(C)c1`, the Inhibition was 9.86%.

Take `COc1ccccc1-n1ccn2c(SCC(=O)NCc3ccc(Cl)cc3)nnc2c1=O`: the Inhibition was 12.53%.

As usually defined, the Inhibition is the relative decrease from the control value, in per cent.
